The text below walks through data of PubChem BioAssay AID1565 (Sanford-Burnham Center for Chemical Genomics, 2009).

About 3,200 (1.1%) of roughly 290,000 compounds were called active. What follows is part of a selection rich in actives, with near analogues and random picks from the rest. Unmarked numbers belong to inactive results. Rule as the data show it: active = inhibition above about 60%; inactive = the rest.

For the experiment, the target named is Phosphoethanolamine/phosphocholine phosphatase (Homo sapiens) (UniProt Q8TCT1). The experiment is described as follows: PubChem AID 1565. The following applies: recombinant PHOSPHO1, absorbance phosphatase assay; at 13.3 µM; hits give high values.
Sequence of Phosphoethanolamine/phosphocholine phosphatase (Homo sapiens) (Q8TCT1 whole entry, looked up): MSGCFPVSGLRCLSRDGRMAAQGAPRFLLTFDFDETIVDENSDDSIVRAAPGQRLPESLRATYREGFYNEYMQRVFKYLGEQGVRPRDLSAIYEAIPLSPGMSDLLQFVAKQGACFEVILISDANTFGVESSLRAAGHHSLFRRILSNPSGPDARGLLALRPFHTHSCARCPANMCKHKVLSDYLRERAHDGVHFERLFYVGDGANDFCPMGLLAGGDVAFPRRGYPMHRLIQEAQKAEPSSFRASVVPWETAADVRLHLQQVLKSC
The term inhibition denotes the drop in the measured response relative to a control, in per cent. As for `CC(=O)c1cccc(NC(=O)CN2C(=O)c3cccnc3Oc3ccc(Cl)cc32)c1`, the inhibition is 18.3%. In the case of `CCCc1nc(-c2cc3cc(C)ccc3[nH]c2=O)no1`, the inhibition is 76.8% (active). In the case of `CCOC(=O)C1=C(C)Nc2sc(C(=O)c3ccc(Br)cc3)c(N)c2C1c1ccc(C(=O)OC)cc1` (stereo unspecified), the inhibition was 38.2%. Take `CCn1cc(CN2CCC(n3nccc3NC(=O)CCCc3ccccc3)CC2)c(C)n1`: the inhibition was 29%.

Regarding `CCOc1ccc(NC(=O)C(C)N2C(=O)c3ccccc3C2=O)cc1` (stereo unspecified), the inhibition is 24.3%. Then `CCn1c(SCC(=O)c2ccc3ccccc3c2)nnc1-c1cccs1`, with 17.7%; and `O=C(c1ccccc1)N1CCC(CC2CC(c3ccc(Cl)cc3)=NO2)(C(=O)NCC2CCCCC2)CC1` (stereo unspecified), with -1.7%. On to `CN(CCc1ccccn1)C(=O)c1ccc(OC2CCN(Cc3ccccn3)CC2)cc1`, for which the inhibition is 17%.

Take `CC1CC(C)CN(c2ccc(S(=O)(=O)N3CCOCC3)cc2)C1` (stereo unspecified): the inhibition is 33.4%.

Consider `CC(C)C[C@H](NC(=O)N1CC(=O)Nc2ccccc21)C(=O)N[C@H](Cc1ccccc1)C(=O)O`, for which the inhibition is 33.8%. `COc1cccc(NCCC(=O)c2cccc([N+](=O)[O-])c2)c1`: the inhibition is 22.6%.

For `COc1ccc(CCNS(=O)(=O)c2ccc(F)cc2)cc1OC`, the inhibition was -6.8%. Regarding `O=C(NCc1ccc(Cl)cc1)c1cc(=O)nc2sc(-c3ccccc3)nn12`, the inhibition was 19.7%. Next, `CC(NC(=O)c1ccccc1C(=O)O)c1ccc(-n2ccnc2)cc1` (stereo unspecified): 8.3%; `O=C(CSc1nnc(-c2cccs2)n1-c1ccccc1)NCc1ccco1`: 14.6%; `O=C(NNC(=S)NC(=O)c1cn(-c2ccccc2)nc1-c1ccccc1)c1ccncc1`: 80.9% (active). On to `COc1ccccc1-c1cnn2c(N3CCOCC3)cc(C)nc12`, for which the inhibition is 38.1%. In the case of `O=C(CSc1nnc2scc(-c3ccc(F)cc3)n12)NCc1ccco1`, the inhibition is 67.4% (active). On to `CCn1c(Cc2cccs2)nnc1SCC(=O)c1ccc(C)cc1`, for which the inhibition is 67.3% (active). For the compound `CCOC(=O)C1=NN(c2ccc(Cl)cc2)/C(=C/C2=NCCc3cc(OC)c(OC)cc32)S1`, the inhibition is 63.1% (active). Regarding `Cc1cccc(NC(=O)c2nnn(-c3cccc(C(F)(F)F)c3)c2N)c1`, the inhibition is 11.4%. Next, `COc1ccc(-c2nnc(SC(=O)N3c4ccccc4Sc4ccccc43)o2)cc1`: 81.1% (active). As to `Cc1c2cnn(CC(=O)NCc3ccccn3)c(=O)c2c(C)n1Cc1ccc(Cl)cc1`, the inhibition is -9%.

`Cc1cccc(C)c1OCCN1CCOCC1`: the inhibition was 24.1%. `O=C(CSc1nnc(-c2cccs2)n1-c1ccccc1)N1CCN(C(=O)c2ccco2)CC1`: the inhibition was 89.7% (active). On to `CCn1cc(/C=C(\NC(=O)c2cc(OC)c(OC)c(OC)c2)C(=O)N2CCN(C)CC2)c2ccccc21`, for which the inhibition was 49.6%. In the case of `COc1ccc2c(c1)c1nc3n(c(=O)c1n2CC(=O)Nc1ccccc1)CCS3`, the inhibition was -27.3%. As for `O=c1ccc(-c2ccc(S(=O)(=O)Nc3ccccc3)o2)n[nH]1`, the inhibition was 1%.

Turning to `C=CCn1c(-c2sc(-c3ccccc3)nc2C)n[nH]c1=S`, the inhibition is 27.7%. As for `C=CCn1c(CSc2nc3ccccc3s2)nnc1SCC(=O)NCc1ccco1`, the inhibition is 89.7% (active).

As for `CN1CCN(/N=C/c2ccc(-c3ccc([N+](=O)[O-])cc3)o2)CC1`, the inhibition was 17.9%. As to `Cc1ccc(-n2c(N)c(C(=O)N3CCOCC3)sc2=S)c(C)c1`, the inhibition is 87.8% (active). As for `CCOC(=O)N1CCN(Cc2nc(Cc3cccc(C(F)(F)F)c3)no2)CC1`, the inhibition is 34.6%. Next, `CCCOc1cccc(C(=O)Nc2ccccc2C(=O)N2CCN(C)CC2)c1`: 24%. For the compound `Cn1c(SCC(=O)N2CCCC2)nnc1-c1ccc2c(c1)OCO2`, the inhibition is 35%. For the compound `COc1ccccc1NC(=O)C1CCCN1S(=O)(=O)c1ccc(Cl)cc1` (stereo unspecified), the inhibition is 0%.

On to `CCOc1ccccc1N1CCN(C(=O)c2ccc3[nH]c(C)c(C)c3c2)CC1`, for which the inhibition is 18.1%. For `O=C(Nc1ccc2ccccc2c1)/C(=C/c1cccc(Br)c1)NC(=O)c1ccco1`, the inhibition is -2.2%. On to `O=C1CC(N2CCN(c3ccc(F)cc3)CC2)C(=O)N1c1ccccc1` (stereo unspecified), for which the inhibition was -16.5%.

Consider `Cn1c(=O)c2c(nc(NCCNC(=O)c3ccco3)n2Cc2ccccc2F)n(C)c1=O`, for which the inhibition is 26.1%. For `Cc1cc(C)n2nc(C(=O)NC(C)(C)C)nc2n1`, the inhibition was 27%.

For the compound `COCC1CCN(C(=O)c2ccc3oc(Cc4ccccc4)nc3c2)C1` (stereo unspecified), the inhibition is 27.6%. `COc1ccc(OC)c(NC(=O)C2CCCN2S(=O)(=O)c2cccc3nsnc23)c1` (stereo unspecified): the inhibition was 20.7%.

For the compound `CCCCn1c(SCC(=O)NCC2CCCO2)nc2ccc(N3CCOCC3)cc2c1=O` (stereo unspecified), the inhibition is -6.7%. In the case of `O=C(CSCc1cccs1)N1CCCC1`, the inhibition is 31%. Regarding `Cc1ccc(NC(=O)CSc2nnc(-c3cnccn3)n2Cc2ccco2)cc1C`, the inhibition was -3.2%. On to `OCCN1CCN(C(=S)c2ccc(-c3ccccc3)cc2)CC1`, for which the inhibition is 71.4% (active). Take `O=C(c1cc2ccccc2s1)N1CCN(c2ccccn2)CC1`: the inhibition was 42.8%. On to `Cn1c(-c2ccc(F)cc2)cnc1SCC(=O)NCc1ccco1`, for which the inhibition was 65.2% (active). In the case of `NS(=O)(=O)c1ccc(CCNC(=S)Nc2ccc(S(N)(=O)=O)cc2)cc1`, the inhibition was 78.5% (active). As to `O=C(CCc1nnc2ccc(NCc3ccco3)nn12)Nc1cc(F)ccc1F`, the inhibition is 19.9%.

In the case of `COc1ccc(S(=O)(=O)NNC(=O)Nc2ccc(C)cc2)c(OC)c1`, the inhibition is 21.8%. Next, `COc1ccc(C(=O)CSc2nnc(-c3ccco3)o2)cc1`: 36.7%; `CCc1ccc(NC(=O)CSc2nnc(-c3cnccn3)n2Cc2ccco2)cc1`: 1.3%; `Brc1ccc(-c2nnc(-c3ccccc3)o2)o1`: -10.5%. Next, `COc1ccc(OC)c(C(=O)NC(CC(N)=O)c2ccc(N3CCC(N4CCCCC4)CC3)c([N+](=O)[O-])c2)c1` (stereo unspecified): -18.6%; `COc1ccc2cc(C(=O)C3CCCN(C(=O)c4sc(C)nc4C)C3)ccc2c1` (stereo unspecified): 22.6%.

Consider `CCCC(C)NC(=O)C1CCN(C(=O)C2CC(=O)N(c3ccc(C)cc3)C2)CC1` (stereo unspecified), for which the inhibition was 14.2%.

For the compound `CCOc1ccccc1Nc1nnc(SCC(=O)Nc2cc(C)on2)s1`, the inhibition was 61.5% (active). Consider `O=C(Nc1cccc(NC(=O)N2CCN(c3ccccc3)CC2)c1)N1CCN(c2ccccc2)CC1`, for which the inhibition is 12.4%. As for `Cn1c(SCC(=O)c2cccs2)nnc1-c1ccco1`, the inhibition was 64.6% (active). Then `Cc1cc(/C=N/Nc2ccc([N+](=O)[O-])cn2)c(C)n1-c1cccc(C(=O)O)c1`, with 15.9%; and `Cc1cccc(N2Cc3ccccc3C2=NC(=O)c2ccc(Cl)nc2)c1`, with -3.9%; and `COc1cccc(NC(=O)c2nn(C34CC5CC(CC(C5)C3)C4)cc2[N+](=O)[O-])c1`, with 6.2%. Turning to `CCOC(=O)N1CCN(C(=O)CSc2nnc(-c3c[nH]c4ccccc34)n2CCOC)CC1`, the inhibition is 25.5%. Then `Cc1ccc(NC(=S)Nc2ccc(F)cc2)cc1`, with 19.2%. `CCNC(=O)Nc1ccc(S(=O)(=O)Nc2cnc(C)nc2C)cc1`: the inhibition was 22%.

For `Cc1ccc(NC(=O)CN(C)C(=O)COC(=O)C(C)(C)Oc2ccc(Cl)cc2)cc1`, the inhibition was 14.5%. On to `Cc1ccc(NC(=O)C2CC2c2ccccc2)cc1` (stereo unspecified), for which the inhibition is 39.5%.

`NC(=S)c1ccc(C(N)=S)o1`: the inhibition was 95.9% (active). Turning to `Cc1ccc(NC(=O)C2CCCN2C(=O)OCc2ccccc2)cc1C` (stereo unspecified), the inhibition is 22.6%.

Take `Cc1nc2sc(C(c3ccco3)N3CCOCC3)c(O)n2n1` (stereo unspecified): the inhibition was -2.3%. Consider `Cc1ccc(NC(=O)CSc2sc3c(O)cc(=O)[nH]c3c2C#N)cc1C`, for which the inhibition is 19.4%. Regarding `COc1ccc(-n2cnnc2SCC(=O)Nc2cccc([N+](=O)[O-])c2)cc1`, the inhibition is -3.1%.

Turning to `Cc1nc(NC(=O)c2cccc(Cl)c2)sc1-c1csc(Nc2cccc(Cl)c2)n1`, the inhibition was 19.2%. `C=CCn1c(SCc2cc(C(=O)OC)c(C)o2)nnc1-c1ccncc1`: the inhibition is 86.5% (active). As to `CCN(CC)c1ccc(NC(=O)c2ccc(Cl)nc2)cc1`, the inhibition is 74.3% (active). For the compound `COc1ccc(OC)c(-n2nnnc2SCC(=O)Nc2cc(C)ccc2OC)c1`, the inhibition was -22.4%. With `CCCCNC(=O)CSc1nnc(-c2ccco2)n1C`, the inhibition was 4.7%. As to `CCOC(=O)c1c(NC(=O)CSc2nccc(=O)[nH]2)sc(C)c1C`, the inhibition was 22.2%. With `COc1ccc(C(=O)N2CCCN(C)CC2)c(OC)c1`, the inhibition was -0.8%.

For `COc1ccc(-n2nc(C(=O)NCC(=O)N3CCCCCC3)c3ccccc3c2=O)cc1Cl`, the inhibition is 36%. Next, `C=CCn1c(SCn2nnc3ccccc3c2=O)nnc1-c1ccc(Cl)cc1`: 94.8% (active).

Consider `O=C(COc1ccc(S(=O)(=O)N2CCOCC2)cc1Cl)N1CCOCC1`, for which the inhibition is 19%. As for `O=C1CCC(C(=O)N2CCC(O)(c3ccccc3)CC2)CN1CCc1ccccc1` (stereo unspecified), the inhibition was 51.4%. For the compound `O=C(CSc1nnc(-c2c[nH]c3ccccc23)n1-c1ccc(F)cc1)NCc1ccco1`, the inhibition is 9.8%. Take `O=C1C(=O)N(CCN2CCOCC2)C(c2cccc(Cl)c2)/C1=C(/O)c1ccc2c(c1)OCO2` (stereo unspecified): the inhibition was 24%. Take `CCCCn1c(SCC(=O)N2CCC(C(=O)OCC)CC2)nc2cc(S(N)(=O)=O)ccc21`: the inhibition is 1.5%.

Take `COc1ccc2[nH]c(C(=O)N/N=C/c3cc(OC)c(OC)c(OC)c3)cc2c1`: the inhibition is 9.8%. As to `Cn1c(SCc2ccc(F)cc2)nnc1-c1ccncc1`, the inhibition was 35.1%. In the case of `S=c1[nH]nc(-c2ccc(Cl)cc2)n1CC1CCCO1` (stereo unspecified), the inhibition is 90.4% (active). With `CCOC(=O)c1c(C)[nH]c(C)c1S(=O)(=O)NCCCc1ccco1`, the inhibition was -28.5%. Take `CCCCSc1nnc(-c2ccc(C)cc2)o1`: the inhibition is 1.3%. Next, `COc1cccc(C(=O)Nc2nnc(S(=O)(=O)N(C)c3ccccc3)s2)c1`: 41.2%; `O=C(Nc1ccncc1)c1ccc([N+](=O)[O-])cc1Cl`: 15.6%.

`CCC(NC(=O)c1cc(COc2ccc(F)c(F)c2)on1)c1ccncc1` (stereo unspecified): the inhibition is 21.8%.
